Source: PubChem BioAssay (NCI)
Compounds without any hit were thinned out: in the full panel of roughly 79,000, 15% have a hit. Active and inactive are the calls of the source. Cut-off read from the data, not from the text of the source: active = growth inhibition above about 70%; inactive = the rest.

How the values were obtained:
[1] = NCI Yeast Anticancer Drug Screen. Data for the rad52 strain (AID 147);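 note: 0% = growth of vehicle-treated control cultures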; details: S. cerevisiae rad52 mutant growth inhibition, stronger effect = higher value
Summary of the method: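 The repair-mutant yeast strain was incubated with compounds, then growth was read and inhibition derived relative to vehicle.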

[2] = NCI Yeast Anticancer Drug Screen. Data for the wt1 strain (AID 149);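 note: 0% = growth of vehicle-treated wt1 cultures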; details: S. cerevisiae wt1 strain (SPY 50644) growth inhibition, stronger effect = higher value
Summary of the method: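 The wt1 strain was treated with compounds, and growth was compared with vehicle-treated cultures to give inhibition.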

[3] = NCI Yeast Anticancer Drug Screen. Data for the rad50EPP+ strain (AID 151);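 note: 0% = growth of vehicle-treated control cultures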; details: S. cerevisiae rad50 mutant strain, stronger effect = higher value
Summary of the method: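 Vehicle-normalised growth inhibition; rad50EPP+ yeast strain, altered in DNA damage repair, compound-treated.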

[4] = NCI Yeast Anticancer Drug Screen. Data for the rad50 strain (AID 155);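 note: 0% = growth of vehicle-only cultures of the same strain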; details: S. cerevisiae rad50 strain growth inhibition, stronger effect = higher value
Summary of the method: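 Cells are treated with compound, grown, and their growth is then scored against vehicle-only cultures of the same repair-deficient yeast strain.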

[5] = NCI Yeast Anticancer Drug Screen. Data for the mec2-1 strain (AID 157); details: S. cerevisiae mec2-1 strain, stronger effect = higher value
Summary of the method: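 Mutant yeast (mec2-1) grown with compound; growth inhibition relative to vehicle control reported.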

[6] = NCI Yeast Anticancer Drug Screen. Data for the rad14 strain (AID 159);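 note: 0% = growth of vehicle-treated control cultures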; details: S. cerevisiae rad14 strain growth inhibition, stronger effect = higher value
Summary of the method: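 Readout: yeast growth inhibition, referenced to vehicle-only cultures. Strain bears a defined alteration in DNA damage repair.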

[7] = NCI Yeast Anticancer Drug Screen. Data for the sgs1 mgt1 strain (AID 161);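 note: 0% = growth of cultures given vehicle only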; details: S. cerevisiae sgs1 mgt1 strain, stronger effect = higher value
Summary of the method: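 This yeast growth screen uses a strain with defined DNA-repair lesions; compound-treated growth is compared with vehicle-treated growth.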

[8] = NCI Yeast Anticancer Drug Screen. Data for the CLN2oe strain (AID 163);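 note: 0% = growth of vehicle-only control cultures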; details: S. cerevisiae CLN2oe strain, stronger effect = higher value
Summary of the method: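 Compounds are applied to yeast harbouring a defined cell-cycle control change; reduced growth compared with vehicle-treated controls gives the value.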

[9] = NCI Yeast Anticancer Drug Screen. Data for the bub3 strain (AID 167); details: S. cerevisiae bub3 mutant strain, stronger effect = higher value
Summary of the method: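 Part of a panel of yeast mutants defective in DNA damage repair or cell cycle regulation. Each strain is grown with compound, and inhibition is calculated relative to solvent-treated cultures.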

[10] = NCI Yeast Anticancer Drug Screen. Data for the wt2 strain (AID 169);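 note: 0% = growth of vehicle-treated yeast cultures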; details: S. cerevisiae wt2 strain growth inhibition, stronger effect = higher value
Summary of the method: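 Against vehicle-treated controls, the growth of yeast exposed to each compound was compared, and the inhibition was recorded.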

[11] = NCI Yeast Anticancer Drug Screen. Data for the mlh1 strain (AID 171);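 note: 0% = growth of vehicle-treated control cultures of the same strain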; details: S. cerevisiae mlh1 strain growth inhibition, stronger effect = higher value
Summary of the method: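 Measured: yeast growth. Reference: vehicle-treated controls. Organism: strain with a defined alteration affecting DNA damage repair or cell cycle control, treated with compound.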

[12] = NCI Yeast Anticancer Drug Screen. Data for the sgs1 strain (AID 173);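 note: 0% = growth of vehicle-only control cultures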; details: S. cerevisiae sgs1 mutant, stronger effect = higher value
Summary of the method: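 Each compound was added to cultures of the altered yeast strain. Growth was recorded, and inhibition was derived by comparison with vehicle controls.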

[13] = NCI Yeast Anticancer Drug Screen. Data for the mlh1 rad18 strain (AID 175); details: S. cerevisiae mlh1 rad18 strain growth inhibition, stronger effect = higher value
Summary of the method: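 Genetically defined yeast (DNA repair-deficient) exposed to compounds; growth inhibition determined relative to vehicle.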

[14] = NCI Yeast Anticancer Drug Screen. Data for the rad18 strain (AID 177); details: S. cerevisiae rad18 mutant growth inhibition, stronger effect = higher value
Summary of the method: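 Vehicle-treated cultures served as the baseline for scoring compound-induced growth inhibition in DNA-repair-mutant yeast.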

[15] = NCI Yeast Anticancer Drug Screen. Data for the cln2 rad14 strain (AID 165);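 note: 0% = growth equal to vehicle treated cultures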; details: S. cerevisiae cln2 rad14 strain, stronger effect = higher value
Summary of the method: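 Readout is yeast growth inhibition versus vehicle-treated controls, using a strain with cln2 and rad14 alterations exposed to compound.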

[16] = NCI Yeast Anticancer Drug Screen. Data for the mgt1 strain (AID 153); details: S. cerevisiae mgt1 mutant growth inhibition, stronger effect = higher value
Summary of the method: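 Vehicle-normalized growth inhibition is determined in mgt1 yeast, a strain selected for a defined alteration in DNA repair or cell cycle control.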

[17] = at 5.0 µM (retest, dose inferred, filed as 0.5)
[18] = at 50.0 µM (retest, dose inferred, filed as 5.0)

Measured: growth inhibition

Cc1cccc(/C=N/NC(=S)NC2CCCCC2)n1
active: [4]; [18] 77% | [7]; at 50.0 µM 70.8% | [9]; [18] 79% | [9]; at 50.0 µM 72.7%
inactive: [1]; at 1.2 µM -8% | [1]; at 3.7 µM -9% | [1]; at 11.0 µM -8% | [1]; at 33.0 µM 9% | [1]; at 100.0 µM 6% | [2]; at 1.2 µM -7% | [2]; at 3.7 µM -6% | [2]; at 11.0 µM -4% | [2]; at 33.0 µM 10% | [2]; at 100.0 µM 6% | [3]; at 1.2 µM -8% | [3]; at 3.7 µM -8% | [3]; at 11.0 µM -13% | [3]; at 33.0 µM -13% | [3]; at 100.0 µM -12% | [4]; at 1.2 µM -7% | [4]; at 3.7 µM -9% | [4]; [17] -32% | [4]; at 11.0 µM -33% | [4]; at 33.0 µM 13% | [4]; at 50.0 µM 39.5% | [4]; at 100.0 µM 7% | [5]; at 1.2 µM 1% | [5]; at 3.7 µM -6% | [5]; [17] -23% | [5]; at 11.0 µM -5% | [5]; at 33.0 µM 11% | [5]; [18] 64% | [5]; at 50.0 µM 54.8% | [5]; at 100.0 µM 8% | [6]; at 1.2 µM -7% | [6]; at 3.7 µM -15% | [6]; at 11.0 µM -11% | [6]; at 33.0 µM 28% | [6]; at 100.0 µM 26% | [7]; [17] -25% | [7]; [18] 51% | [8]; at 1.2 µM -14% | [8]; at 3.7 µM -17% | [8]; at 11.0 µM -23% | [8]; at 33.0 µM 18% | [8]; at 100.0 µM 12% | [9]; at 1.2 µM -6% | [9]; at 3.7 µM -3% | [9]; [17] -30% | [9]; at 11.0 µM 16% | [9]; at 33.0 µM 32% | [9]; at 100.0 µM 20% | [10]; at 1.2 µM -4% | [10]; at 3.7 µM -4% | [10]; at 11.0 µM 1% | [10]; at 33.0 µM 26% | [10]; at 100.0 µM 18% | [11]; at 1.2 µM -6% | [11]; at 3.7 µM -4% | [11]; at 11.0 µM -3% | [11]; at 33.0 µM 12% | [11]; at 100.0 µM 8% | [12]; at 1.2 µM -3% | [12]; at 3.7 µM -2% | [12]; at 11.0 µM 9% | [12]; at 33.0 µM 40% | [12]; at 100.0 µM 29% | [13]; [17] -19% | [13]; [18] 55% | [13]; at 50.0 µM 62.5% | [14]; at 1.2 µM -5% | [14]; at 3.7 µM -4% | [14]; at 11.0 µM 3% | [14]; at 33.0 µM 20% | [14]; at 100.0 µM 19%

Cc1c2cc[n+](CCO)cc2c(C)c2c1[nH]c1ccc(O)cc12
active: [1]; at 11.0 µM 80% | [1]; at 33.0 µM 91% | [1]; at 100.0 µM 91% | [3]; at 100.0 µM 83% | [4]; at 11.0 µM 89% | [4]; at 33.0 µM 94% | [4]; [18] 93% | [4]; at 50.0 µM 80.5% | [4]; at 100.0 µM 95% | [13]; at 50.0 µM 72.6%
inactive: [1]; at 1.2 µM 25% | [1]; at 3.7 µM 53% | [2]; at 1.2 µM 8% | [2]; at 3.7 µM 12% | [2]; at 11.0 µM 1% | [2]; at 33.0 µM 11% | [2]; at 100.0 µM 13% | [3]; at 1.2 µM 25% | [3]; at 3.7 µM 57% | [3]; at 11.0 µM 59% | [3]; at 33.0 µM 68% | [4]; at 1.2 µM 35% | [4]; at 3.7 µM 68% | [4]; [17] 47% | [7]; [17] 12% | [7]; [18] 35% | [7]; at 50.0 µM -1.6% | [8]; at 1.2 µM -11% | [8]; at 3.7 µM -32% | [8]; at 11.0 µM -17% | [8]; at 33.0 µM -9% | [8]; at 100.0 µM 3% | [15]; [17] 13% | [15]; [18] 15% | [15]; at 50.0 µM 7.55% | [9]; at 1.2 µM 6% | [9]; at 3.7 µM 9% | [9]; [17] 7% | [9]; at 11.0 µM 10% | [9]; at 33.0 µM 24% | [9]; [18] 33% | [9]; at 50.0 µM 1.35% | [9]; at 100.0 µM 28% | [10]; at 1.2 µM -8% | [10]; at 3.7 µM -6% | [10]; at 11.0 µM -4% | [10]; at 33.0 µM -9% | [10]; at 100.0 µM -10% | [11]; at 1.2 µM 25% | [11]; at 3.7 µM 32% | [11]; at 11.0 µM 41% | [11]; at 33.0 µM 42% | [11]; at 100.0 µM 47% | [12]; at 1.2 µM 18% | [12]; at 3.7 µM 19% | [12]; at 11.0 µM 17% | [12]; at 33.0 µM 25% | [12]; at 100.0 µM 42% | [13]; [17] 13% | [13]; [18] 36% | [14]; at 1.2 µM 20% | [14]; at 3.7 µM 20% | [14]; at 11.0 µM 19% | [14]; at 33.0 µM 40% | [14]; at 100.0 µM 49%

CC1=CC(=O)C=CC1=Nc1cc(Cl)c(O)c(Cl)c1
active: [1]; at 100.0 µM 92% | [2]; at 100.0 µM 93% | [16]; at 100.0 µM 94% | [4]; at 50.0 µM 81.4% | [4]; at 100.0 µM 91% | [5]; at 50.0 µM 79.3% | [5]; at 100.0 µM 93% | [6]; at 100.0 µM 89% | [7]; [18] 93% | [7]; at 50.0 µM 83.7% | [8]; at 100.0 µM 90% | [15]; [18] 94% | [15]; at 50.0 µM 77.2% | [9]; [18] 91% | [9]; at 50.0 µM 83% | [9]; at 100.0 µM 92% | [10]; at 100.0 µM 94% | [11]; at 100.0 µM 91% | [12]; at 100.0 µM 89% | [13]; at 50.0 µM 82% | [14]; at 100.0 µM 91%
inactive: [1]; at 1.2 µM -39% | [1]; at 3.7 µM -29% | [1]; at 11.0 µM 7% | [1]; at 33.0 µM 66% | [2]; at 1.2 µM -30% | [2]; at 3.7 µM -24% | [2]; at 11.0 µM -12% | [2]; at 33.0 µM 52% | [16]; at 1.2 µM -4% | [16]; at 3.7 µM 4% | [16]; at 11.0 µM 9% | [16]; at 33.0 µM 40% | [4]; at 1.2 µM -2% | [4]; at 3.7 µM 8% | [4]; [17] 55% | [4]; at 11.0 µM 8% | [4]; at 33.0 µM 62% | [4]; [18] 53% | [5]; at 1.2 µM -21% | [5]; at 3.7 µM -16% | [5]; [17] 63% | [5]; at 11.0 µM -4% | [5]; at 33.0 µM 55% | [5]; [18] 48% | [6]; at 1.2 µM -43% | [6]; at 3.7 µM -31% | [6]; at 11.0 µM -30% | [6]; at 33.0 µM 38% | [7]; [17] -4% | [8]; at 1.2 µM -2% | [8]; at 3.7 µM -9% | [8]; at 11.0 µM 22% | [8]; at 33.0 µM 45% | [15]; [17] 48% | [9]; at 1.2 µM 7% | [9]; at 3.7 µM 11% | [9]; [17] 45% | [9]; at 11.0 µM 8% | [9]; at 33.0 µM 49% | [10]; at 1.2 µM -31% | [10]; at 3.7 µM -20% | [10]; at 11.0 µM -14% | [10]; at 33.0 µM 30% | [11]; at 1.2 µM -51% | [11]; at 3.7 µM -24% | [11]; at 11.0 µM -21% | [11]; at 33.0 µM 10% | [12]; at 1.2 µM -50% | [12]; at 3.7 µM -42% | [12]; at 11.0 µM -17% | [12]; at 33.0 µM 43% | [13]; [17] 40% | [13]; [18] 48% | [14]; at 1.2 µM -11% | [14]; at 3.7 µM -10% | [14]; at 11.0 µM -9% | [14]; at 33.0 µM 60%
